# Laboratory results as given in PubChem BioAssay (Tox21).
# Values without a mark were called inactive. Results filed as inconclusive are left out. Entries that show only a call come without a potency. Active and inactive are the calls of the source. Unless noted, the call rests on the fitted dose curve; in most records, active means well fitted curve in the direction sought with a large enough effect in the repeat runs; inconclusive means weak or mixed curves; inactive means no such curve, though single readings can be large; an effect the other way counts as inactive or inconclusive.
# Columns and labels:
# [1] = qHTS assay to identify small molecule HDAC inhibitors (AID 1259364); further: nearly all actives have a fitted effect of over 45% in size; further: potency means the concentration at half of the fitted maximal effect; on activity change, negative = inhibition: top concentration of the series differs between compounds
# Procedure, shortened: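 Wild-type HCT-116 cells were plated overnight, exposed to compounds for 2 h at 37 °C, then given HDAC-Glo class I/II luminogenic reagent for 30 min at room temperature before luminescence was read.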
# [2] = qHTS assay to identify small molecule HDAC inhibitors - cell viability counter screen (AID 1259365); further: series mostly up to about 92 µM; nearly all actives have a fitted effect of over 50% in size
# Procedure, shortened: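 Wild-type HCT-116 cells, 1,500/well, cultured overnight, then compound-treated 2 h at 37 C. Viability measured as ATP luminescence with CellTiter-Glo after 30 min at room temperature.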
# [3] = qHTS assay to identify small molecule agonists of the sonic hedgehog signaling (Shh) pathway - cell viability counter screen (AID 1259366); further: nearly all actives have a fitted effect of over 50% in size
# Procedure, shortened: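 NIH/3T3-derived Gli1-Luc reporter cells, 2,000 per well, received compound after 4 h and were treated about 23 h at 37C. Viability measured in the same wells by CellTiter-Fluor fluorescence after 1 h.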
# [4] = qHTS assay to identify small molecule antagonists of the sonic hedgehog signaling (Shh) pathway - cell viability counter screen (AID 1259367); further: nearly all actives have a fitted effect of over 55% in size
# Procedure, shortened: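 NIH/3T3-derived Gli1-Luc reporter cells (2,000 per well) rested 4 hr at 37 C, then received DMSO compounds plus conditioned medium. After 23 hr of treatment, CellTiter-Fluor was added for 1 hr at 37C and fluorescence read.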
# [5] = qHTS assay to identify small molecule agonists of the sonic hedgehog signaling (Shh) pathway (AID 1259368; calls by dose curve; further: series mostly up to about 92 µM; nearly all actives have a fitted effect of over 15% in size)
# Procedure, shortened: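 NIH/3T3-derived 3T3Gli1-Luc cells carrying a stably integrated Gli1 response element–firefly luciferase reporter were plated, left 4 hr at 37 C, then given compounds in DMSO for 24 hr. Luminescence was read 30 min after adding luciferase reagent.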
# [6] = qHTS assay to identify small molecule antagonists of the sonic hedgehog signaling (Shh) pathway (AID 1259369; calls by dose curve; further: nearly all actives have a fitted effect of over 45% in size)
# Procedure, shortened: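 NIH/3T3-derived 3T3Gli1-Luc cells with stably integrated Gli1-Luc reporter were preincubated 4hr at 37 C, then given compounds in DMSO plus Shh conditioned medium and incubated 24hr. Firefly luciferase luminescence read after 30min reagent at room temperature.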
# [7] = target: Estrogen receptor beta (Homo sapiens) (UniProt Q92731); assay: qHTS assay to identify small molecule agonists of the estrogen receptor beta (ER-beta) signaling pathway (AID 1259377; active means well fitted activation curve with a large enough effect in the signal ratio in the repeat runs, not every such curve was filed as active; the % refers to the signal ratio)
# Procedure, shortened: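 ER-beta-UAS-bla HEK293T cells in medium with 2% charcoal-stripped FBS were exposed to compounds for 16 h at 37C. Beta-lactamase reporter activity was read as fluorescence after 2 h with LiveBLAzer B/G FRET substrate at room temperature.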
# [8] = target: Estrogen receptor beta (Homo sapiens) (UniProt Q92731); assay: qHTS assay to identify small molecule antagonists of the estrogen receptor beta (ER-beta) signaling pathway (AID 1259378; active means well fitted inhibition curve with a large enough effect in the signal ratio in the repeat runs, not every such curve was filed as active; the % refers to the signal ratio)
# Procedure, shortened: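 ER-beta-UAS-bla HEK293T (GripTite) cells in 2% charcoal-stripped FBS medium were preincubated 6 hr at 37C, dosed with compound, then stimulated with 1 nM E2 (final) for 16 hr; beta-lactamase reporter read by B/G FRET fluorescence after 2 hr substrate loading.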
# [9] = qHTS assay to identify small molecule agonists of the estrogen receptor beta (ER-beta) signaling pathway - cell viability counter screen (AID 1259380); further: nearly all actives have a fitted effect of over 30% in size
# Procedure, shortened: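 ER-beta-UAS-bla HEK293T cells in medium with 2% charcoal-stripped FBS were preincubated 6 hr at 37C, dosed with compound in DMSO for 16 hr, then after the bla read, CellTiter-Glo was added for 30 min at room temperature; luminescence recorded.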
# [10] = qHTS assay to identify small molecule agonists of the androgen receptor (AR) signaling pathway in the presence of an antagonist - cell viability counter screen (AID 1259379);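 further: MDA-kb2 human breast cancer cells carrying an MMTV luciferase reporter; series mostly up to about 92 µM; nearly all actives have a fitted effect of over 25% in size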
# Procedure, shortened: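 MDA-kb2 human breast carcinoma cells (stable MMTV-luciferase, AR/GR responsive) were seeded 3,000 cells/well, pre-incubated 5 hr at 37C without CO2, then given 3.0uM nilutamide and compounds at 15 concentrations for 16 hr. Viability was read by CellTiter-Fluor fluorescence.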
# Sequence of Estrogen receptor beta (Homo sapiens) (Q92731 whole entry, looked up): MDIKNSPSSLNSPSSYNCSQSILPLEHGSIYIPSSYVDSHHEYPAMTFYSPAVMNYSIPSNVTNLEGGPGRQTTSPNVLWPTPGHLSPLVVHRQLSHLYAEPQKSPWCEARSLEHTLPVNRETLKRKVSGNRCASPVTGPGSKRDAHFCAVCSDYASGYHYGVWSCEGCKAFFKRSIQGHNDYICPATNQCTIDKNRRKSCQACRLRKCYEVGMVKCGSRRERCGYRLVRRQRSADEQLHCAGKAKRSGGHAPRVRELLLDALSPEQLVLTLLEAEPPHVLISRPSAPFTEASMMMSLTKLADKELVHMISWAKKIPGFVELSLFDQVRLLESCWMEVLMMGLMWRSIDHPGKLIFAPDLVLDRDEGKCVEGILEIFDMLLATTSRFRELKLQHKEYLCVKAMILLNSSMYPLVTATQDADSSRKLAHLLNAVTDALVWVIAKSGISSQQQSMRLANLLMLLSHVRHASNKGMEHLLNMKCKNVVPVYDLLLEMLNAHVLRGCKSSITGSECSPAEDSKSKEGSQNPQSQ
compound,measurement,setting,value
C#CCN[C@@H]1CCc2ccccc21,Potency,[1],inactive
same,outcome,[2],inactive
same,outcome,[3],inactive
same,outcome,[4],inactive
same,outcome,[5],inactive
same,Potency,[6],inactive
same,Potency,[7],inactive
same,Potency,[8],inactive
same,outcome,[9],inactive
CCCc1ccc(O)cc1,Potency,[1],inactive
same,outcome,[2],inactive
same,outcome,[3],inactive
same,outcome,[4],inactive
same,outcome,[5],inactive
same,Potency,[6],inactive
same,Potency,[8],inactive
same,outcome,[10],inactive
same,outcome,[9],inactive
CC1=C(C(=O)O)N2C(=O)[C@@H](NC(=O)[C@H](N)c3ccccc3)[C@H]2SC1,Potency,[1],inactive
same,outcome,[2],inactive
same,outcome,[3],inactive
same,outcome,[4],inactive
same,outcome,[5],inactive
same,Potency,[6],inactive
same,Potency,[8],inactive
C=CC/C=C/C,Potency,[1],inactive
same,outcome,[2],inactive
same,outcome,[3],inactive
same,outcome,[4],inactive
same,outcome,[5],inactive
same,Potency,[6],inactive
same,Potency,[8],inactive
same,outcome,[10],inactive
same,outcome,[9],inactive
CCC(=O)CC,Potency,[1],inactive
same,outcome,[2],inactive
same,outcome,[3],inactive
same,outcome,[4],inactive
same,outcome,[5],inactive
same,Potency,[6],inactive
same,outcome,[10],inactive
same,outcome,[9],inactive
CC1=NN(c2ccc(S(=O)(=O)O)cc2)C(=O)C1,Potency,[1],inactive
same,outcome,[2],inactive
same,outcome,[3],inactive
same,outcome,[4],inactive
same,outcome,[5],inactive
same,Potency,[6],inactive
same,outcome,[10],inactive
same,outcome,[9],inactive
N#Cc1cscn1,Potency,[1],inactive
same,outcome,[2],inactive
same,outcome,[3],inactive
same,outcome,[4],inactive
same,outcome,[5],inactive
same,Potency,[6],inactive
same,Potency,[7],inactive
same,outcome,[10],inactive
same,outcome,[9],inactive
CCOc1ccccc1OCC1CNCCO1 (configuration not stated),Potency,[1],inactive
same,outcome,[2],inactive
same,outcome,[3],inactive
same,outcome,[4],inactive
same,outcome,[5],inactive
same,Potency,[6],inactive
same,Potency,[8],inactive
same,outcome,[10],inactive
same,outcome,[9],inactive
C=CCCCCCCCCC(=O)OCCCC,Potency,[1],inactive
same,outcome,[2],inactive
same,outcome,[3],inactive
same,outcome,[4],inactive
same,outcome,[5],inactive
same,Potency,[6],inactive
same,Potency,[8],inactive
same,outcome,[10],inactive
same,outcome,[9],inactive
Fc1ccccc1,Potency,[1],inactive
same,outcome,[2],inactive
same,outcome,[3],inactive
same,outcome,[4],inactive
same,outcome,[5],inactive
same,Potency,[6],inactive
same,outcome,[10],inactive
OCCN1CCOCC1,Potency,[1],inactive
same,outcome,[2],inactive
same,outcome,[3],inactive
same,outcome,[4],inactive
same,outcome,[5],inactive
same,Potency,[6],inactive
same,Potency,[8],inactive
same,outcome,[10],inactive
same,outcome,[9],inactive
Cc1c(C(=O)c2c[nH]n(C)c2=O)ccc(S(C)(=O)=O)c1C1=NOCC1,Potency,[1],inactive
same,outcome,[2],inactive
same,outcome,[3],inactive
same,outcome,[4],inactive
same,outcome,[5],inactive
same,Potency,[6],inactive
same,Potency,[8],inactive
same,outcome,[10],inactive
same,outcome,[9],inactive
Cc1ccc(N)cc1S(=O)(=O)O,Potency,[1],inactive
same,outcome,[2],inactive
same,outcome,[3],inactive
same,outcome,[4],inactive
same,outcome,[5],inactive
same,Potency,[6],inactive
same,Potency,[8],inactive
same,outcome,[9],inactive
C=Cc1ccc(C(C)(C)C)cc1,Potency,[1],inactive
same,outcome,[2],inactive
same,outcome,[3],inactive
same,outcome,[4],inactive
same,outcome,[5],inactive
same,Potency,[6],inactive
same,outcome,[10],inactive
same,outcome,[9],inactive
CN(C)CCN(C)CCO,Potency,[1],inactive
same,outcome,[2],inactive
same,outcome,[3],inactive
same,outcome,[4],inactive
same,outcome,[5],inactive
same,Potency,[6],inactive
same,Potency,[8],inactive
same,outcome,[10],inactive
same,outcome,[9],inactive
CC(=O)CCc1ccc(OC(C)=O)cc1,Potency,[1],inactive
same,outcome,[2],inactive
same,outcome,[3],inactive
same,outcome,[4],inactive
same,outcome,[5],inactive
same,Potency,[6],inactive
same,Potency,[7],inactive
same,Potency,[8],inactive
same,outcome,[9],inactive
Cc1ccc2c(c1)C(=O)c1ccccc1C2=O,Potency,[1],1210 nM (active)
same,outcome,[2],inactive
same,outcome,[3],inactive
same,outcome,[4],inactive
same,outcome,[5],inactive
same,Potency,[6],inactive
same,Potency,[8],inactive
same,outcome,[10],inactive
O=S(=O)(O)c1ccc2c(N=Nc3ccc(S(=O)(=O)O)c4ccccc34)c(O)c(S(=O)(=O)O)cc2c1,"activity change, negative = inhibition",[1],1.26% [at 8.39 µM]
same,"activity change, negative = cytotoxicity",[2],-10.4% [at 8.39 µM]
same,"viability change, negative = cytotoxic",[3],-12.8% [at 8.39 µM]
same,"viability change, negative = cytotoxic",[4],-12.4% [at 8.39 µM]
same,activity change,[5],-2.14% [at 8.39 µM]
same,"activity change, negative = inhibition",[6],39.1% [at 8.39 µM]
same,"activity change, negative = cytotoxicity",[10],-15.5% [at 8.39 µM]
same,"activity change, negative = cytotoxicity",[9],3.66% [at 8.39 µM]
COP(=O)(O)OP(=O)(O)OC,Potency,[1],inactive
same,outcome,[2],inactive
same,outcome,[3],inactive
same,outcome,[4],inactive
same,outcome,[5],inactive
same,Potency,[6],inactive
same,Potency,[8],inactive
same,outcome,[10],inactive
same,outcome,[9],inactive
C=C(C)C1CC=C(C)C(=O)C1 (configuration not stated),Potency,[1],inactive
same,outcome,[2],inactive
same,outcome,[3],inactive
same,outcome,[4],inactive
same,outcome,[5],inactive
same,Potency,[6],inactive
same,Potency,[8],inactive
same,outcome,[10],inactive
same,outcome,[9],inactive
C=C(C)c1cccc(C(C)(C)N=C=O)c1,Potency,[1],inactive
same,outcome,[2],inactive
same,outcome,[3],inactive
same,outcome,[4],inactive
same,outcome,[5],inactive
same,Potency,[6],inactive
same,Potency,[8],inactive
same,outcome,[10],inactive
same,outcome,[9],inactive
CC1CCc2c(N3CCC(O)CC3)c(F)cc3c(=O)c(C(=O)O)cn1c23 (configuration not stated),Potency,[1],inactive
same,outcome,[2],inactive
same,outcome,[3],inactive
same,outcome,[4],inactive
same,outcome,[5],inactive
same,Potency,[6],inactive
same,outcome,[10],inactive
same,outcome,[9],inactive
CC(C)CO,Potency,[1],inactive
same,outcome,[2],inactive
same,outcome,[3],inactive
same,outcome,[4],inactive
same,outcome,[5],inactive
same,Potency,[6],inactive
same,Potency,[7],inactive
same,outcome,[10],inactive
same,outcome,[9],inactive
OC1(c2ccc(Cl)cc2)CCNCC1,Potency,[1],inactive
same,outcome,[2],inactive
same,outcome,[3],inactive
same,outcome,[4],inactive
same,outcome,[5],inactive
same,Potency,[6],inactive
same,Potency,[8],inactive
same,outcome,[10],inactive
same,outcome,[9],inactive
CC(C)c1ccc(C=O)cc1,Potency,[1],inactive
same,outcome,[2],inactive
same,outcome,[3],inactive
same,outcome,[4],inactive
same,outcome,[5],inactive
same,Potency,[6],inactive
same,outcome,[10],inactive
same,outcome,[9],inactive
COS(=O)(=O)O,Potency,[1],inactive
same,outcome,[2],inactive
same,outcome,[3],inactive
same,outcome,[4],inactive
same,outcome,[5],inactive
same,Potency,[6],inactive
same,Potency,[8],inactive
same,outcome,[9],inactive
Cn1c(=O)c2[nH]c(Br)nc2n(C)c1=O,Potency,[1],inactive
same,outcome,[2],inactive
same,outcome,[3],inactive
same,outcome,[4],inactive
same,outcome,[5],inactive
same,Potency,[6],inactive
same,Potency,[8],inactive
same,outcome,[10],inactive
same,outcome,[9],inactive
C[C@H]1[C@@H](c2ccccc2)NC(=O)N1C,Potency,[1],inactive
same,outcome,[2],inactive
same,outcome,[3],inactive
same,outcome,[4],inactive
same,outcome,[5],inactive
same,Potency,[6],inactive
same,Potency,[8],inactive
same,outcome,[10],inactive
same,outcome,[9],inactive
CCCCCCCCCCOC(C)=O,Potency,[1],inactive
same,outcome,[2],inactive
same,outcome,[3],inactive
same,outcome,[4],inactive
same,outcome,[5],inactive
same,Potency,[6],inactive
same,outcome,[10],inactive
same,outcome,[9],inactive
CN(C)CCCO[C@@H]1[C@H]2OC(C)(C)O[C@H]2O[C@@H]1C(O)CO (some centres not stated),Potency,[1],inactive
same,outcome,[2],inactive
same,outcome,[3],inactive
same,outcome,[4],inactive
same,outcome,[5],inactive
same,Potency,[6],inactive
same,outcome,[9],inactive
CCn1cc(C(=O)O)c(=O)c2cnc(N3CCCC3)nc21,"activity change, negative = inhibition",[1],0.504% [at 8.39 µM]
same,"activity change, negative = cytotoxicity",[2],0.53% [at 8.39 µM]
same,"viability change, negative = cytotoxic",[3],-0.379% [at 8.39 µM]
same,"viability change, negative = cytotoxic",[4],-1.09% [at 8.39 µM]
same,activity change,[5],1.04% [at 8.39 µM]
same,"activity, negative = inhibition",[8],15.3% [at 8.39 µM]
same,"activity change, negative = cytotoxicity",[10],0.387% [at 8.39 µM]
same,"activity change, negative = cytotoxicity",[9],2.48% [at 8.39 µM]
CCC(C(=O)OCCN1CCOC(c2ccccc2)C1C)c1ccccc1 (configuration not stated),Potency,[1],inactive
same,outcome,[2],inactive
same,outcome,[3],inactive
same,outcome,[4],inactive
same,outcome,[5],inactive
same,outcome,[10],inactive
same,outcome,[9],inactive
CC(O)COC(C)(C)C (configuration not stated),Potency,[1],inactive
same,outcome,[2],inactive
same,outcome,[3],inactive
same,outcome,[4],inactive
same,outcome,[5],inactive
same,Potency,[6],inactive
same,outcome,[10],inactive
same,outcome,[9],inactive
[O-][n+]1cccc(/C(Cl)=N/OC[C@@H](O)CN2CCCCC2)c1,Potency,[1],inactive
same,outcome,[2],inactive
same,outcome,[3],inactive
same,outcome,[4],inactive
same,outcome,[5],inactive
same,Potency,[7],inactive
same,Potency,[8],inactive
same,outcome,[9],inactive
CC(=O)CC(=O)Nc1ccc(C)cc1C,Potency,[1],inactive
same,outcome,[2],inactive
same,outcome,[3],inactive
same,outcome,[4],inactive
same,outcome,[5],inactive
same,Potency,[7],inactive
same,Potency,[8],inactive
same,outcome,[10],inactive
same,outcome,[9],inactive
Cc1ncc([N+](=O)[O-])n1CC(C)O (configuration not stated),Potency,[1],inactive
same,outcome,[2],inactive
same,outcome,[3],inactive
same,outcome,[4],inactive
same,outcome,[5],inactive
same,Potency,[7],inactive
same,Potency,[8],inactive
same,outcome,[9],inactive
